Data taken from PubChem BioAssay (NCI).
This is part of a sample that, as a whole, favours compounds with a hit. Of some 83,000 tested, about 20% had one in any assay.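 Cell lines were cultured in 96-well plates, exposed to a single compound concentration, and assessed for percent growth 48 hours later.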 The source made the active and inactive calls. The calls were made as follows: active = growth percent below 10; inactive = the rest.

Each molecule was assayed on HS 578T breast (assay: NCI-60 one-dose screen, 48 h (100 = growth as untreated, 0 = no growth, -100 = all killed)). Settings: 10 µM.

Row | SMILES | growth
1 | Cc1cc(C)nc(NS(=O)(=O)c2ccc(N/C(N)=N/c3nccc(-c4ccccc4)n3)cc2)n1 | 48.1% (inactive)
2 | N#Cc1c(NC(=O)c2ccc(C(O)(C(F)(F)F)C(F)(F)F)cc2)sc2c1CCC(=O)C2 | -22% (active)
3 | N#Cc1ccc(-c2nn(-c3ccc(C(=O)O)cc3)cc2CNc2cc(Cl)cc(C(F)(F)F)c2)cc1 | -0.292% (active)

What follows are molecules tested on NCI/ADR-RES ovarian in the same assay as above. Settings: 10 µM.

Row | SMILES | growth
4 | O=C(NO)c1ccc(-c2nc3ccc4[nH]ncc4c3c3c2CCCC3)cc1 | -4.37% (active)
5 | O=C(CNc1nc(-c2ccccc2)cs1)Nc1ccc(Cl)cc1 | -30.3% (active)
6 | COc1cc2c3c(n(CCCN4CCOCC4)c(=O)c2cc1OC)-c1nc2c(cc1C3=O)OCO2 | 17.1% (inactive)
7 | Cc1ccc(/C=C/C(=O)c2ccc(NC(=O)CSc3nnc(-c4c[nH]c5ccccc45)n3-c3ccccc3)cc2)c(C)c1 | 64.2% (inactive)
8 | O=C(CN1CCN(c2ncnc3c2cnn3-c2ccccc2)CC1)Nc1nncs1 | -32.6% (active)
9 | CC(=O)Oc1ccccc1C(=O)Oc1ccc(C(=O)/C=C/c2ccncc2)cc1 | 63.5% (inactive)
10 | O=C(NC(=S)N1CCN(c2ncnc3c2cnn3-c2ccccc2)CC1)c1ccc(Cl)cc1 | 28.1% (inactive)
11 | C/C(=N\N=C\c1ccc(N(C)C)cc1)c1ccc2c(c1)Nc1ccccc1S2 | 26.6% (inactive)
12 | COC(=O)C[C@](O)(CCCC(C)(C)O)C(=O)O[C@H]1C(OC)=C[C@@]23CCC(=O)N2CCc2cc4c(cc2[C@@H]13)OCO4 | 102% (inactive)
13 | CN1CCN(Cc2ccc(NC(=O)c3cncc(C#Cc4cnc5ccc(N[C@H]6CCOC6)nn45)c3)cc2C(F)(F)F)CC1 | 13.7% (inactive)
14 | CCOc1ccc(/C=N/NC(=O)Cn2nc(Cc3ccc([N+](=O)[O-])cc3)c3onc(C)c3c2=O)cc1 | 19.4% (inactive)
15 | CN1CCN(c2ccc(C(=O)/C=C/c3ccc(OC(F)F)cc3)cc2)CC1 | 54.7% (inactive)
16 | COc1ccc(C2N(c3ccc(Br)cc3)N=C(C(C)=O)N2[C@H]2[C@H](OC(C)=O)O[C@H](COC(C)=O)[C@@H](OC(C)=O)[C@@H]2OC(C)=O)cc1 (stereo not given in full) | 62.1% (inactive)
17 | CCOC(=O)C1=C(N)N(c2ccccc2)C2=C(C(=O)CC(C)(C)C2)C1c1ccc(Cl)cc1 (stereo not given) | 25.6% (inactive)
18 | CCCn1c(=O)c2[nH]c(-c3ccc(OCc4nc5ccc(F)cc5[nH]4)cc3)nc2n(CCC)c1=O | 64.9% (inactive)
19 | Cc1ccc(/C(CSc2nnc(-c3c[nH]c4ccccc34)n2-c2ccccc2)=N/O)cc1 | -68.4% (active)
20 | CN1CCN(c2ccc(C(=O)/C=C/c3cc(C(F)(F)F)ccc3Cl)cc2)CC1 | -56.9% (active)
21 | COc1ccc(C(=O)Nc2sc3c(c2C#N)CCC(=O)C3)cc1C(F)(F)F | -44.7% (active)
22 | Cc1ccc(/C=C/C(=O)c2ccc(NC(=O)CSc3nnc(-c4c[nH]c5ccccc45)n3-c3ccccc3)cc2)cc1 | 93.6% (inactive)

Row | SMILES | growth
23 | COc1ccc(Nc2nc(N)n(Cc3cccc(Br)c3)n2)cc1 | 2.23% (active)
24 | O=C1CCC(N2Cc3cc(NC(=O)COc4ccccc4)ccc3C2=O)C(=O)N1 (stereo not given) | 37.8% (inactive)
25 | O=C(/C=C/Nc1ccccc1)c1ccc2c(c1)Nc1ccccc1S2 | 61.2% (inactive)
26 | COc1cc2c(c(OC)c1OC)C(=O)CC(c1cccc(NC(=O)c3cccc(N)c3)c1)O2 (stereo not given) | 68.2% (inactive)
27 | Cc1noc2c(Cc3ccc([N+](=O)[O-])cc3)nn(CC(=O)N/N=C/c3ccc(Br)cc3)c(=O)c12 | 88.5% (inactive)
28 | COc1ccc(-c2nc(Nc3ccccc3S(N)(=O)=O)c3ccccc3n2)cc1 | 18% (inactive)
29 | COc1cc(/C=C/C(=O)c2ccc(NC(=O)CSc3nnc(-c4c[nH]c5ccccc45)n3-c3ccccc3)cc2)cc(OC)c1OC | 96.1% (inactive)
30 | O=C(CSc1nnc(-c2ccc3nc(-c4ccc(Cl)cc4)[nH]c3c2)o1)Nc1ccc(Br)cc1 | 10.9% (inactive)
31 | Cc1ccn2c(C(=O)c3ccccc3)cc(-c3cc(-c4ccc(N(C)C)cc4)c(C#N)c(N)n3)c2c1 | 50.8% (inactive)
32 | O=C1c2ccccc2C(=O)c2c1c(C(=O)c1ccc(Cl)cc1)n1c2ccc2c3ccccc3ccc21 | 103% (inactive)
33 | Cn1c(O)c(N=Nc2nc(-c3cc4ccccc4oc3=O)cs2)c2cc(Br)ccc21 | 68.4% (inactive)
34 | Cn1cc(-c2cc(N)n3nc(-c4c[nH]c5ccc(Br)cc45)cc3n2)c2cccnc21 | -55.7% (active)
35 | COc1ccc2c3nc4cc(C)c(C)cc4nc3n(CCN(C)C)c2c1 | 0.91% (active)
36 | O=C(CSc1nnc(-c2c[nH]c3ccccc23)n1-c1ccccc1)c1ccc(Br)cc1 | 26.3% (inactive)
37 | OCc1[nH]nc2cc(Nc3ncc4ccc(Br)c(OC5CCC(O)CC5)c4n3)ccc12 (stereo not given) | -3.04% (active)
38 | Cc1cc(C)nc(NS(=O)(=O)c2ccc(N/C(N)=N/c3nccc(-c4ccccc4)n3)cc2)n1 | 84.5% (inactive)
39 | N#Cc1c(NC(=O)c2ccc(C(O)(C(F)(F)F)C(F)(F)F)cc2)sc2c1CCC(=O)C2 | -60.4% (active)
40 | N#Cc1ccc(-c2nn(-c3ccc(C(=O)O)cc3)cc2CNc2cc(Cl)cc(C(F)(F)F)c2)cc1 | 1.78% (active)
